This passage reports composite z-score and z-score results from PubChem BioAssay.

For test [1], the system named is XIP peptide (Xip251-270) binding. The test is described as follows: small-molecule binders of XIP peptide, primary screen, biochemical, small-molecule microarray, fluorescence 635/667 nm, 0.1 µg/mL protein (AID 1182). The settings on record: fluorescent protein binding, 635 nm, higher = more signal, called active from +8 up or from −8 down.
The test system of test [2] is XIP peptide (Xip251-270). As to the kind of experiment: small-molecule binders of XIP peptide, primary screen, biochemical, small-molecule microarray, fluorescence 635/667 nm, 0.5 µg/mL protein (AID 1183). The settings on record: small-molecule microarray binding, fluorescence 635 nm; higher = more signal.
The nature of test [3]: Plasmodium falciparum growth inhibition, primary screen, strain 3D7, DAPI fluorescence, 100 nL (AID 1184).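 Further: parasites grown inside human red blood cells in medium with human serum.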 The settings on record: P. falciparum 3D7 growth, 3 d, higher = more signal.
Test [4] addresses Homeobox protein Hox-A13 (Mus musculus) (UniProt Q62424). As to the kind of experiment: inhibitors of HoxA13-DNA binding, primary screen, biochemical, fluorescence polarization, labeled oligonucleotide (AID 1185). The settings on record: 15 min, higher = more signal, called active from +8 up or from −8 down.
Test [5] is described as follows: inhibitors of hydroxyurea-induced Chk1 phosphorylation, primary screen, imaging, HeLa, phospho-Chk1 antibody, percent positive cells (AID 1186). The settings on record: hydroxyurea-induced phospho-Chk1 immunofluorescence imaging, higher = more signal.
Test [6] is described as follows: inhibitors of hydroxyurea-induced Chk1 phosphorylation, primary screen, imaging, HeLa, phospho-Chk1 nuclear intensity (AID 1187). The following applies: hydroxyurea-induced phospho-Chk1 immunofluorescence imaging, higher = more signal.

Active and inactive are the calls of the source. Unless noted, how the calls were made is not given here.

Homeobox protein Hox-A13 (Mus musculus), sequence (Q62424 whole entry, looked up): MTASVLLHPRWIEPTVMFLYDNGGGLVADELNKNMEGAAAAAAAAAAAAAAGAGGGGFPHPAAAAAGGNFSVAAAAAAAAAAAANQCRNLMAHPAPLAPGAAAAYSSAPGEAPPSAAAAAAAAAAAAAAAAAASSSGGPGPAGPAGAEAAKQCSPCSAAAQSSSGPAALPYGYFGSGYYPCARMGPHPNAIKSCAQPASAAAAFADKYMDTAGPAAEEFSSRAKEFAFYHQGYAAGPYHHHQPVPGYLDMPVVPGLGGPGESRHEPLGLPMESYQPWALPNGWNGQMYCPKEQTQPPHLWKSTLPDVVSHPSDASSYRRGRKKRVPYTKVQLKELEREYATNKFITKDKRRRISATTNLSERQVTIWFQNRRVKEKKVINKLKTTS

`NC(=O)[C@@H]1[C@H]2C(=O)O[C@H](c3ccccc3)[C@H](c3ccccc3)N2[C@H](c2ccc(OCCO)cc2)[C@@]12C(=O)Nc1ccc(C#CCCO)cc12`: the composite z-score in test [1] was 0.198 (inactive); in test [2], 0.808. Moreover, the z-score was 0.195 in test [3], -4.88 (inactive) in test [4], -0.504 (inactive) in test [5] and -0.804 (inactive) in test [6].
As for `CCCCC(=C=CC[C@H](O)c1ccc(OCCO)cc1)C[C@H](O)COCc1ccccc1`, the composite z-score in test [1] is 0.9 (inactive); in test [2], 0.1. Moreover, the z-score was -1.44 in test [3], -4.21 (inactive) in test [4], -0.122 (inactive) in test [5] and -0.0784 (inactive) in test [6].
For the compound `C=CCC(OC(C)=O)[C@@H]1[C@@H](N(Cc2ccc(-c3ccccc3)cc2)C(=O)c2ccc(C)cc2)c2cc(OCCCO)ccc2N1C(=O)Cc1ccc2ccccc2c1` (some centres undefined), the figures for the composite z-score in test [1] and in test [2] were 0.254 (inactive) and 0.0529, respectively. Besides, the z-score is -0.481 in test [3], -1.28 (inactive) in test [4], -0.816 (inactive) in test [5] and -0.488 (inactive) in test [6].
`C=CCC(OC(C)=O)[C@@H]1[C@@H](N(Cc2ccc(-c3cccc(C(F)(F)F)c3)o2)C(=O)c2ccc(C)cc2)c2cc(OCCCO)ccc2N1C(=O)Cc1ccc(OC)cc1` (some centres undefined): the composite z-score in test [1] was -0.635 (inactive); in test [2], -0.0047. For the same compound, the z-score is -0.549 in test [3], -0.791 (inactive) in test [4], -0.159 (inactive) in test [5] and 0.0947 (inactive) in test [6].
Consider `CO[C@H]1O[C@H](CO)[C@@H](OC(=O)CCc2ccccc2)[C@H](OC(=O)c2cc3ccccc3[nH]2)[C@H]1OC(=O)c1cc2ccccc2[nH]1`, for which the values for the composite z-score in test [1] and in test [2] were 0.983 (inactive) and 0.637, respectively. In addition, the z-score in test [3] is -1.03; in test [4], -0.797 (inactive); in test [5] it was -0.616 (inactive); in test [6], -1.27 (inactive).
On to `CC(C)(C)OC(=O)CC[C@]1(C(=O)N2CCCCC2)COC(c2ccc(OCCCO)cc2)=N1`, for which the composite z-score is 0.252 (inactive) in test [1] and 0.643 in test [2]. Also, the z-score is -1.4 in test [3], -4.56 (inactive) in test [4], -0.334 (inactive) in test [5] and 0.131 (inactive) in test [6].
For `C=C(/C(=C/C[C@@H](OC(=O)c1ccncc1)c1cccc(OCCO)c1)c1cnc2ccccc2c1)C(C)C`, the results for the composite z-score in test [1] and in test [2] were 0.601 (inactive) and 0.602, respectively. The z-score in test [3] was -2.88; in test [4] it was -4.48 (inactive); in test [5] it was 0.242 (inactive); in test [6], 0.258 (inactive).
For the compound `CC(C)C(=C=CC[C@@H](O)c1cccc(OCCO)c1)C[C@@H](O)c1ccccn1`, the composite z-score in test [1] is -0.0008 (inactive); in test [2], 0.29. The z-score in test [3] is -0.0244; in test [4] it was -5.17 (inactive); in test [5], -0.122 (inactive); in test [6], 0.156 (inactive).
As for `CCCCCCCCCCC(O)C1C=CC2C(=O)N(c3ccccc3)C(=O)C2N1Nc1ccccc1F` (centres undefined), the composite z-score in test [1] is 1.69 (inactive); in test [2] it was 0.538. Moreover, the z-score in test [3] was 0.157; in test [4], 0.356 (inactive); in test [5], -0.745 (inactive); in test [6] it was -1.48 (inactive).
Consider `C=CCC(OC(C)=O)[C@@H]1[C@@H](N(Cc2cccc3ccccc23)C(=O)c2ccc(-c3ccccc3)cc2)c2cc(OCCCO)ccc2N1C(=O)c1ccc(-c2ccccc2)cc1` (some centres undefined), for which the composite z-score in test [1] is -0.303 (inactive); in test [2] it was -0.811. Moreover, the z-score in test [3] was 0.579; in test [4], -1.17 (inactive); in test [5], 0.492 (inactive); in test [6] it was 0.0424 (inactive).
Take `Nc1cc(Br)ccc1C(=O)O`: the composite z-score was 0.513 (inactive) in test [1] and -0.244 in test [2]. Besides, the z-score in test [3] was 1.1; in test [4], 0.686 (inactive); in test [5] it was 0.132 (inactive); in test [6] it was 0.343 (inactive).
As for `COCCOC(=O)N1C(=O)[C@@]2(c3ccccc31)[C@H](c1ccccc1OCCO)N1[C@H](c3ccccc3)[C@H](c3ccccc3)OC(=O)[C@H]1[C@@H]2C(N)=O`, the figures for the composite z-score in test [1] and in test [2] were 2.37 (inactive) and 0.784, respectively. For the same compound, the z-score in test [3] was -0.946; in test [4] it was -4.81 (inactive); in test [5], 0.0327 (inactive); in test [6], 0.12 (inactive).
For `COc1ccc([Si](C)(C)[C@@H]2[C@@H](CCn3cc([C@H](O)c4ccccc4)nn3)O[C@]3(C(=O)N(c4ccccc4)c4ccccc43)[C@H]2C)cc1`, the composite z-score in test [1] is -0.17 (inactive); in test [2], 0.559. Moreover, the z-score is -1.73 in test [3], -3.01 (inactive) in test [4], -0.431 (inactive) in test [5] and -0.361 (inactive) in test [6].
As to `CCCCCCCCCCC(O)C1C=CC2C(=O)N(C)C(=O)C2N1Nc1cc(OC)c(OC)c(OC)c1` (centres undefined), the composite z-score in test [1] was 0.275 (inactive); in test [2] it was -0.924. Further, the z-score was -0.326 in test [3], -3.83 (inactive) in test [4], 0.569 (inactive) in test [5] and -0.418 (inactive) in test [6].
`Cc1ccc(S[C@]2(C(=O)NC(C)C)CC(=O)N(Cc3ccccc3Cl)[C@@H]2c2ccc(CO)cc2)cc1`: the composite z-score in test [1] is 0.73 (inactive); in test [2], -0.11. Besides, the z-score is -1.49 in test [3], -3.73 (inactive) in test [4], -0.0383 (inactive) in test [5] and -0.0912 (inactive) in test [6].
With `COC(=O)[C@@]1(Cc2ccccc2)[C@H]2c3cc(C(=O)N4CCCC4)n(CCSCCO)c3C[C@H]2CN1C(=O)c1ccccc1`, the composite z-score in test [1] was 0.343 (inactive); in test [2], 0.752. The z-score is -1.7 in test [3], -5.06 (inactive) in test [4], 1.45 (inactive) in test [5] and 0.501 (inactive) in test [6].
Take `O=C1N(CCS(=O)(=O)c2ccccc2)Cc2ccccc2[C@@H]2OC(c3ccc(OCCCO)cc3)=N[C@]12CCS(=O)(=O)c1ccccc1`: the composite z-score in test [1] was 1.25 (inactive); in test [2], 0.86. Also, the z-score is -2.1 in test [3], 0.71 (inactive) in test [4], 0.367 (inactive) in test [5] and 0.793 (inactive) in test [6].
Regarding `C#C[C@@H](CC)O[Si](C#CCCCC#N)(C(C)C)C(C)C`, the results for the composite z-score in test [1] and in test [2] were 1.09 (inactive) and 0.261, respectively. Moreover, the z-score is -0.574 in test [3], -1.27 (inactive) in test [4], 0.33 (inactive) in test [5] and 0.0685 (inactive) in test [6].
Take `Cc1ccccc1C(O)C1C=CC2C(=O)NC(=O)C2N1Nc1ccc(Cl)cc1Cl` (centres undefined): the composite z-score in test [1] is 3.24 (inactive); in test [2], 0.693. Further, the z-score in test [3] was 0.254; in test [4] it was -5.08 (inactive); in test [5], 0.165 (inactive); in test [6], -0.016 (inactive).
